Screening results (PubChem BioAssay)
HSD17B inhib: inhibitors of human HSD17B10 dehydrogenase; recombinant HSD17B10, NADH fluorescence kinetic; hit rate 7.6% among 75,000; Q99714; Potency, µM (doses to about 57.1 µM), for inactives: top-dose activity change, negative = inhibition, usual class: inhibitors;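 also: the protocol describes HADH2 (HSD17B10) and not the HSD17B4 of the title; potency is read from the fitted curve at half-maximal effect; % is scaled to controls: 0 for no effect and ±100 for the full control effect; nearly all actives have a fitted effect of over 70% in size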
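Enzyme plus compound, 15 min room temperature; substrate mix added (NAD+ 1 mM, beta-hydroxybutyryl-CoA 90 uM final); plates read kinetically for NADH fluorescence. HADH2 was His-tagged, E. coli-derived, 20 nM.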
AID923: qHTS Assay for Allosteric/Competitive Inhibitors of Caspase-1: Spectroscopic Profiling in AFC Spectral Region; hit rate 1.1% among 75,000; Potency, µM (titrated, usually from 57.5 µM), without a hit: at the highest dose fluorescence increase, actives largely listed as activators; compound fluorescence, AFC spectral region (405/520 nm); AID 923, 2007; also: potency is read from the fitted curve at half-maximal effect; 0% is about no effect
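Titrations up to 57 uM read every 20 sec for 3 min (405/520 nm) with 50 nM caspase 1 and 5 uM Ac-WEHD-AFC, pH 7.5 HEPES buffer. Fluorescence-vs-time intercept gave baseline, scaled against on-plate AFC standard.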
4MU fluor: 4-MU region autofluorescence. compound autofluorescence, 340/450 nm, 4-MU equivalents; stronger effect = higher value. max dye-equivalent concentration, M. hit rate 11% among 59,000; in the data active = max dye-equivalent concentration above about 10 nM; inconclusive = mostly about 1.1 nM to 9.6 nM
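Compounds in 100 mM Tris, pH 8.0, incubated 15 min at room temperature, then fluorescence read at 340 nm excitation/450 nm emission. Signal converted to 4-MU dye-equivalent concentration using an on-plate six-point 4-MU standard curve.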
A350 fluor: compound fluoresces in the Alexa 350 spectral region; Compound autofluorescence, 340/450 nm, Alexa 350 dye-equivalents; stronger effect = higher value; hit rate 11% among 59,000; AID 590; max dye-equivalent concentration, M; in the data active = max dye-equivalent concentration above about 10 nM; inconclusive = mostly about 1.1 nM to 9.6 nM
HADH2 inhib: HADH2 (human) dehydrogenase inhibition. Potency, µM (doses to about 57.1 µM), for the others: top-dose activity change, negative = inhibition, hits mostly inhibitors. recombinant HADH2, NADH fluorescence, beta-hydroxybutyryl-CoA. Q99714. hit rate 3.4% among 73,000; also: potency is read from the fitted curve at half-maximal effect; % is scaled to controls: 0 for no effect and ±100 for the full control effect; nearly all actives have a fitted effect of over 60% in size
Target sequence (Q99714 whole entry, looked up, one chain of several): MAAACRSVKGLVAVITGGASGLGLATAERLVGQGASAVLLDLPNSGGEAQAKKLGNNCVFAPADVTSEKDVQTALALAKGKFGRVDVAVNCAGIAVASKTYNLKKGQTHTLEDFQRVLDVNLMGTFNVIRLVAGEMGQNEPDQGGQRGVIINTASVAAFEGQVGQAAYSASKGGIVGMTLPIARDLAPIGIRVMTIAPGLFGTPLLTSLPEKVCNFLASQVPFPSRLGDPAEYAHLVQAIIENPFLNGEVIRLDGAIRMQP
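20 nM HADH2 + cpd, 15 min RT; add 1 mM NAD+/90 uM beta-hydroxybutyryl-CoA; kinetic fluorescence 360/450 nm, 4 min. Tris-HCl pH 9.0, 0.01% Tween-20.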
An asterisk follows results filed as active; i = inactive; ? = inconclusive; nt = no result given; [ ] = dose if it differs, or a comment. Compounds with a hit are over-represented: about 13% of the library has one in this group of screens. Unless noted, calls follow the shape of the dose curve; as a rule, active = well fitted curve in the direction sought with a large enough effect; inconclusive = small, poorly fitted or top-dose-only effect, or another doubt; inactive = no such curve, though single readings can be large; an effect the other way counts as inactive or inconclusive.

SMILES | HSD17B inhib | AID923 | 4MU fluor | A350 fluor | HADH2 inhib
N#Cc1cnc(SCCc2ccccc2)nc1N | -1.6% | 2.2% | ? | ? | -4.8%
CC(C)CCNC(=O)CN(CCCN1CCOCC1)C(=O)Cn1nnc(-c2ccc(F)cc2)n1 | 10.0% | -0.6% | i | i | 16.0%
O=C(Nc1nnc(CC(=O)N2CCCC2)s1)c1cnccn1 | -0.8% | -0.5% | i | i | -7.2%
COCCCNc1nc2ccccc2nc1NS(=O)(=O)c1cccs1 | ? | 7.7% | 4.24e-08M* | 5.56e-08M* | -3.8%
Cc1cccc2cc(CN(CCN3CCOCC3)C(=O)NCc3ccccc3)c(=O)[nH]c12 | 2.5% | 0.5% | i | i | -5.5%
Cc1ccc(CSc2nc3c(c(=O)[nH]2)C(c2ccncc2)C2=C(CCCC2=O)N3)cc1 (stereo not drawn) | 25.1µM* | 1.9% | 1.01e-07M* | 8.59e-08M* | -14.8%
CCOc1cc(S(=O)(=O)NCCc2ccccc2C)c(OCC)cc1-n1cnnn1 | 15.8µM* | 1.3% | i | i | 2.6%
O=C(c1cc(C(F)(F)F)cc(C(F)(F)F)c1)N1CCC2(CC1)CCN(c1ccccn1)CC2 | 5.9% | 1.8% | i | i | 12.5%
N#Cc1c(-c2ccco2)cc(-c2cccnc2)nc1N | 25.1µM* | 0.8% | 2.62e-06M* | 3.61e-06M* | ?
N#CC1=C(N)N(c2ccccc2)C2=C(C(=O)CCC2)C1c1ccsc1 (stereo not drawn) | ? | 1.4% | 1.63e-08M* | 1.68e-08M* | -2.0%
C=C(C)COc1ccc2c(c1)CCC1C2CC[C@]2(C)C(=O)/C(=N/O)CC12 (stereo partly drawn) | -2.5%[11.4 µM] | -1.8%[11.5 µM] | i | i | 3.5%[11.4 µM]
CCCCCCSc1ncc(C#N)c(N)n1 | ? | 4.0% | 1.02e-08M* | ? | -7.0%
O=C(c1ccncc1)N1CCC[C@@]2(CCN(c3ccccc3)C2)C1 | 1.7% | 5.1% | i | i | 13.6%
Cc1nn(-c2ccccn2)c2nc(-c3cccs3)cc(C(=O)N3CCOCC3)c12 | 31.6µM* | -0.8% | 1.1e-06M* | 1.57e-06M* | 25.1µM*
O=C1CC(c2ccc(F)cc2)Cc2nc(N3CCc4ccccc43)ncc21 (stereo not drawn) | ? | 8.0% | 5.59e-07M* | 6.08e-07M* | ?
CC(CC1C(C#N)=C(N)OC2=C1C(=O)CCC2)c1ccccc1 (stereo not drawn) | 5.5% | -2.2% | nt | nt | 0.4%
N#Cc1nc(-c2ccccc2F)oc1NCCc1ccccn1 | 3.16µM* | -3.0% | ? | ? | i
N#CC1=C(N)OC2=C(C(=O)CCC2)C1c1ccncc1 (stereo not drawn) | -3.5% | 2.3% | i | i | -7.5%
CCc1ccc2[nH]c(=O)c(CN(CCCN3CCOCC3)C(=O)Nc3cccc(Cl)c3)cc2c1 | 0.9% | 2.6% | i | i | -5.2%
COc1ccc(-c2cc3nc4n(c(=O)c3s2)CCC4)cc1 | 12.6µM* | -2.3% | 4.03e-07M* | 4.9e-07M* | -21.8%
CCCCN(CCCC)CCNC(=O)Cc1nc2c(c(=O)[nH]c(=O)n2C)n1C | 16.9% | 0.0% | i | i | 3.6%
CC(C)CCNC(=O)C(c1ccco1)N(C(=O)Cn1nnc2ccccc21)c1ccc2c(c1)OCO2 (stereo not drawn) | -0.9% | -3.0% | i | i | 12.0%
Cc1ccc(N2CCN(C(=O)C3CCN(S(=O)(=O)c4cccc5nsnc45)CC3)CC2C)cc1 (stereo not drawn) | 13.8% | 0.3% | i | i | -6.8%
CC(C)C(O)(C(C)C)C(C)C | -2.5%[11.4 µM] | 3.2%[11.5 µM] | i | i | 10.6%[11.4 µM]
N/C(=N\S(=O)(=O)c1ccc(Cl)s1)c1ccccc1 | nt | nt | 2.24e-08M* | 2.54e-08M* | nt
SMILES | HSD17B inhib | AID923 | 4MU fluor | A350 fluor | HADH2 inhib
CCOC(=O)c1cc(-c2ccncc2)nc2c1c(C)nn2-c1ccccn1 | 1.5% | 7.0% | 2.37e-08M* | 3.2e-08M* | 8.0%
N#Cc1ccc(CN2CC[C@@]3(CCCN(S(=O)(=O)c4ccccc4)C3)C2)cc1 | 5.6% | 0.0% | 8.05e-08M* | 8.85e-08M* | 3.7%
Cc1ccc(C2CC(=O)c3cnc(N4CC(C)CC(C)C4)nc3C2)cc1 (stereo not drawn) | 5.3% | -0.7% | i | ? | -4.1%
O=C(Cc1ccccc1)Nc1ccc2oc(-c3cccnc3)nc2c1 | 10µM* | -0.7% | ? | ? | 298.2%
O=C(COc1ccc(-n2cnnn2)cc1)NC(=O)NCc1ccccc1 | 2.8% | -2.4% | i | i | 9.7%
C=C(CO)[C@H]1Cc2c(ccc3c(=O)c4c(oc23)COc2cc(OC)c(OC)cc2-4)O1 | nt | nt | i | i | -16.3%
